Compound activity: PubChem, National Center for Advancing Translational Sciences (NCATS)
ALOX15 inhib: 15-hLO (ALOX15) enzyme inhibition | P16050 | purified 15hLO-1, xylenol orange hydroperoxide absorbance | Potency, µM (top dose mostly 57.1 µM), for the others: at the highest dose activity change, negative = inhibition, hits mostly inhibitors | 1.4% of 74,000 active; note: potency is the fitted concentration of half-maximal effect; % is set by controls: 0 for no effect and ±100 for the full control effect; nearly all actives have a fitted effect of over 55% in size
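Purified human 15hLO-1 (40 nM) in 25 mM Hepes pH 7.5, 0.01% Triton X-100, preincubated 15 min RT with compound, then 50 uM arachidonic acid for 6 min. Hydroperoxide read by ferrous/xylenol orange, 30 min; 573/405 nm absorbance ratio gave progress.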
Tau filament bind: binders of human tau filaments; P10636; recombinant tau filaments, thioflavin S fluorescence, 15 h; filaments grown with octadecylsulfate alongside compound; Potency, µM (top dose mostly 57.1 µM), inactives show top-dose activity change, negative = inhibition; 2% of 71,000 active;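 note: potency is the fitted concentration of half-maximal effect; % is set by controls: 0 for no effect and ±100 for the full control effect; actives lower thioflavin S fluorescence by blocking filaments or displacing dye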
Target sequence (P10636 whole entry, looked up): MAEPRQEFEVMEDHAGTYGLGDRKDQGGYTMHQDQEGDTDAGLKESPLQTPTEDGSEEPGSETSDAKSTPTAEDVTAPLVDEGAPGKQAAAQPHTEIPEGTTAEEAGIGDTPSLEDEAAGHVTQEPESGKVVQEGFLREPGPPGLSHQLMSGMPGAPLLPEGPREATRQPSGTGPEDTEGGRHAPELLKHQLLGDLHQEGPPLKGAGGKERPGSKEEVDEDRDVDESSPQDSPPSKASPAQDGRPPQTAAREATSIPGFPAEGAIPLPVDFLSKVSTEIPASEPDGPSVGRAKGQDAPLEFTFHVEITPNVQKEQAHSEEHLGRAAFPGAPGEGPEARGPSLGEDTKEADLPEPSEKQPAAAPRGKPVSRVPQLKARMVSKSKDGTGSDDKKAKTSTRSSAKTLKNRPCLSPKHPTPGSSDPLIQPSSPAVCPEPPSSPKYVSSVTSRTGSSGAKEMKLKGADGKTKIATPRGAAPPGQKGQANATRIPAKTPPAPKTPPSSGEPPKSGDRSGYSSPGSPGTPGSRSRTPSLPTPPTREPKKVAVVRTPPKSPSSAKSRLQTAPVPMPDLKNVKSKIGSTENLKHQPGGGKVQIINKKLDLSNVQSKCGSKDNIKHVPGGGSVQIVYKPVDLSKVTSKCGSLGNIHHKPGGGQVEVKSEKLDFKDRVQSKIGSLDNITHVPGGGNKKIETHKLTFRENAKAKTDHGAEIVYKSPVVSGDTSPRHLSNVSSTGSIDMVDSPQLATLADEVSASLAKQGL
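Read-out: ThS fluorescence, 450 nm excitation/510 nm emission; lower signal marks blocked filament formation or displaced dye. Tau at 1 uM with 30 uM ODS, 10 uM ThS, 5 mM DTT, 100 mM NaCl, 10 mM HEPES pH 7.4; 15 h, 37 C.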
TsaE inh: YjeE (TsaE) inhibition, E. coli | P0AF67 | 0.05% of 71,000 active | AID 605 | purified YjeE enzyme, qHTS inhibition assay | Potency, µM
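Purified YjeE (10 uM) with BODIPY Texas Red-labeled ADP probe (2 uM); compounds pin-transferred, 15 min at room temperature. Binding inhibition read as decreased fluorescence polarization; ADP titration as control.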
BRCT inh red: disrupts BRCA1 BRCT binding to phosphoprotein, red fluorophore readout | Potency, µM (top dose mostly 76.9 µM), for inactives: top-dose activity change, negative = inhibition, most hits filed as inhibitors | BRCT-phosphopeptide binding, red fluorescence polarization | 0.03% of 75,000 active | P38398; note: % is set by controls: 0 for no effect and ±100 for the full control effect
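Fluorescence polarization: 100 nM His-tagged BRCA1 BRCT with 100 nM TAMRA-labelled phospho-BACH1 decapeptide, phosphate buffer pH 7.3 with 150 mM NaCl, DTT, 0.01% Tween 20; 12 min RT. Binding inhibition seen as FP decrease.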
BRCT inh green: BRCA1 BRCT-phosphoprotein interaction inhibition; Potency, µM (top dose mostly 76.9 µM), for inactives: at the highest dose activity change, negative = inhibition, most hits filed as inhibitors; BRCA1 BRCT-phosphopeptide binding, green fluorescence polarization; P38398; 0.05% of 75,000 active; AID 875;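 note: potency is the fitted concentration of half-maximal effect; plate controls were peptide without protein for full effect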
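Fluorescence polarization: His-tagged BRCT (~35 kDa BRCA1 C-terminus, 250 nM) bound to 100 nM fluorescein-labeled phosphorylated 10-aa BACH1 peptide, pH 7.3 phosphate buffer with DTT and Tween 20. Compounds incubated 12 min at room temperature; inhibition read as lowered polarization.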
Pol III holo inh: blocks replication by bacterial DNA polymerase III holoenzyme; AID 603; reconstituted DNA polymerase III holoenzyme replication, biochemical; 0.25% of 71,000 active; Potency, µM (doses to about 57.1 µM), inactives show top-dose activity change, negative = inhibition; note: potency is the fitted concentration of half-maximal effect; % is set by controls: 0 for no effect and ±100 for the full control effect
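Reconstituted *E. coli* holoenzyme (0.35 nM Pol III, 1 nM beta, 154 nM SSB, 2 nM primase) was preincubated with compound for 15 min at RT. Synthesis on 1.4 nM ssM13Gori ran 35 min, then was stopped with PicoGreen/EDTA and read as dsDNA fluorescence.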
The depositor's hits bear a star; i = inactive; u = inconclusive; x = no result shown; [ ] = another dose, or the depositor's remark. A selection: hits, their analogues and other compounds. The true share with any hit is near 3.3%. Calls come from the whole dose curve; as a rule, active = well fitted curve in the direction sought with a large enough effect; inconclusive = small, poorly fitted or top-dose-only effect, or another doubt; inactive = no such curve, though single readings can be large; an effect the other way counts as inactive or inconclusive.

SMILES	ALOX15 inhib	Tau filament bind	TsaE inh	BRCT inh red	BRCT inh green	Pol III holo inh
CC(C)(C)NS(=O)(=O)c1cccc2nsnc12	12.7%	-1.2%	i	-0.8%	-1.7%	5.4%
CN(C)c1ccc(Nc2nc(-c3cccnc3)cs2)cc1	-23.0%[11.4 µM]	2.51µM*	i	-0.3%	-3.2%	0.6%[11.4 µM]
C=COCC1CN2C(CCC(C)C2c2ccc(Br)cc2)C(=O)O1 (stereo unspecified)	6.6%[11.4 µM]	x	x	-1.0%[15.4 µM]	-0.1%[15.4 µM]	x
N#C/C(=C\c1ccc(O)c(O)c1)C(=O)NCCc1ccccc1	6.31µM*	20.2%	i	-1.4%	-0.6%	-1.9%
CCOc1ccc(S(=O)(=O)Nc2cccc(C(=O)N3CCN(c4ccc(OC)cc4)CC3)c2)cc1	u	-16.4%	i	-1.1%	-1.8%	-3.1%
C[C@]12CCC(=O)C=C1CCC1C2C(=O)C[C@]2(C)C1CC[C@]2(O)C(=O)CO (stereo partly specified)	9.4%	x	x	1.7%	-1.7%	x
CN1CC[C@@]2(CCN3CCc4c(oc5ccccc45)[C@@H]3C2)N(C)C1=O	-12.7%	5.2%	i	-2.6%	-1.9%	-7.4%
Oc1ccccc1-c1cc(-c2ccc3c(c2)OCCO3)n[nH]1	12.6µM*	-19.2%	i	-1.0%	0.6%	0.9%
N#Cc1cc2c(nc1SCc1ccncc1)CCC2	u	6.31µM*	i	-1.2%	-1.1%	-1.3%
COc1ccc(OCCC(=O)OCC(=O)NCc2ccco2)cc1	12.6µM*	7.8%	i	0.4%	-2.1%	-6.0%
CCOc1ccc2nc(NC(=O)C(CCSC)NS(=O)(=O)c3cccs3)sc2c1 (stereo unspecified)	15.8µM*	253.7%	i	-2.4%	0.0%	-6.4%
O=C(c1ccccc1)[C@H](Nc1ccc2ccccc2c1)c1ccccc1	1.6%[11.4 µM]	-27.5%[11.4 µM]	i	-0.8%[15.4 µM]	-1.4%[15.4 µM]	-11.0%[11.4 µM]
O=C1[C@H]2[C@H]3[C@H](O)[C@H](O)C/C(=N/OCc4ccccc4)[C@H]3CC[C@@H]2C(=O)N1c1cccc(Oc2ccccc2)c1	3.8%[11.4 µM]	x	x	0.3%[15.4 µM]	-1.0%[15.4 µM]	x
c1cncc(CNc2ncncc2-c2ccoc2)c1	u	58.2%	i	-3.5%	-1.4%	-1.7%
Nc1nn(S(=O)(=O)c2cccc3nsnc23)cc1-c1ccc(Br)cc1	u	15.8µM*	i	-0.3%	-0.8%	2.0%
COc1ccc(-n2c(=O)c3c4c(sc3n3c(C)nnc23)CCCC4)cc1	-12.4%	6.6%	i	2.3%	2.1%	2.0%
CCOC(=O)N1CCC(NC(=O)C(CC(C)C)NC(=O)C2CCCCC2)CC1 (stereo unspecified)	15.8µM*	3.7%	i	0.0%	0.0%	-3.2%
O=C(COC(=O)c1ccccc1)NCc1ccco1	-26.1%	-0.9%	i	-2.5%	0.3%	-5.8%
CCN1CCN(C(=O)c2cnn3c(C(F)F)cc(-c4ccc(C)cc4)nc23)CC1	-14.5%	20µM*	i	-3.1%	-0.7%	-2.2%
Nc1ccc(N(S(=O)(=O)c2ccccc2)S(=O)(=O)c2ccccc2)c(Cl)c1	11.2%[11.4 µM]	-9.4%[11.4 µM]	i	1.1%[15.4 µM]	1.4%[15.4 µM]	-6.9%[11.4 µM]
CCN1C(=C2C(=O)c3ccccc3C2=O)C=Cc2ccccc21	-27.6%	12.6µM*	i	0.4%	0.3%	-1.2%
CCCn1c(C)nc2c(N(CCN(C)C)Cc3ccccc3)nc(C)nc21	15.8µM*	-19.5%	i	-1.5%	0.1%	-4.1%
O=C(Nc1ccccc1)C1=C(O)CC(c2ccoc2)CC1=Nc1ccccc1 (stereo unspecified)	3.98µM*	30.5%[11.4 µM]	i	0.4%	9.7%	0.6%[11.4 µM]
O=C(CCN1CCCCC1)c1csc2ccccc12	-1.5%[11.4 µM]	7.0%[11.4 µM]	i	0.4%[15.4 µM]	-0.1%[15.4 µM]	-8.1%[11.4 µM]
COc1ccc(CNC(=O)C(C#N)c2nc3ccccc3nc2N2CCCC2)cc1 (stereo unspecified)	3.2%	i	i	-0.3%	-9.6%	27.6%
SMILES	ALOX15 inhib	Tau filament bind	TsaE inh	BRCT inh red	BRCT inh green	Pol III holo inh
CCCCCCOC(=O)C(C#N)c1nc2ccccc2nc1N1CCCCC1 (stereo unspecified)	3.0%	-9.9%	i	-1.0%	1.2%	-5.1%
CN1CCc2c(sc3c2c(=O)n(-c2ccccc2)c2nnc(SCc4ccc(Cl)cc4)n32)C1	-21.3%	3.16µM*	i	-3.5%	-0.2%	-13.5%
CN1CCN(c2ccc(NC(=O)c3cccc(OCc4ccccc4)c3)cc2)CC1	4.8%	7.94µM*	i	0.1%	-1.1%	2.1%
O=C1c2ccccc2C(=O)C1c1ccc2ccccc2n1	-20.7%	0.631µM*	i	-0.9%	3.2%	-22.0%
CN(C)Cc1ccccc1-c1cc(-n2ccnc2)ncn1	12.6µM*	-3.0%	i	-0.4%	-2.8%	-1.0%
c1ccc(Nc2cc(Nc3ccccc3)[nH]n2)cc1	-97.6%	20µM*	i	0.3%	-3.5%	-2.0%
O=S(=O)(c1ccccc1)N1CCC2(CC1)CN(c1ncccn1)C2	15.4%	-9.6%	i	0.1%	-2.1%	-4.6%
O=C1c2c(O)ccc([N+](=O)[O-])c2C(=O)c2c([N+](=O)[O-])ccc(O)c21	-7.2%	0.2µM*	i	-3.6%	-2.9%	-29.2%
CCOC(=O)c1cnn2c(C)cc(-c3ccccc3)nc12	-11.2%	-1.6%	i	-0.2%	1.5%	-10.7%
Cc1sc2c(c1C)c(=O)n(-c1ccccc1)c1nnc(C)n21	3.16µM*	x	x	-0.2%	-1.4%	x
CCCn1c(C)nc2c(NCCN(C)C)nc(C)nc21	25.1µM*	0.6%	i	-2.1%	-0.7%	0.1%
CC/C=C\C/C=C\C/C=C\CCCCCCCC(=O)O	0.126µM*	1.3%	i	1.4%	-3.4%	-8.8%
O=C(Nc1nc(-c2ccco2)cs1)c1ccccc1	15.8µM*	u	i	0.2%	3.1%	-4.1%
CC(=O)OC[C@H]1O[C@@H](O/N=C(\C)CCN2CCc3nc(-c4ccccc4)c(-c4ccccc4)cc3C2)[C@H](OC(C)=O)[C@@H](OC(C)=O)[C@H]1OC(C)=O	5.3%[11.4 µM]	x	x	0.5%[15.4 µM]	1.5%[15.4 µM]	x
CCCC[C@@H]1C[C@H]1C(NC(=O)c1ccccc1)c1ccc(C(F)(F)F)cc1 (stereo partly specified)	x	-5.0%	i	-0.6%	1.3%	-4.4%
O=C(N/N=C1/C[C@@H](O)[C@@H](O)[C@@H]2[C@@H]3C(=O)N(c4cccc(Oc5ccccc5)c4)C(=O)[C@H]3CC[C@@H]12)OCc1ccccc1	-1.6%[11.4 µM]	x	x	2.8%[15.4 µM]	-3.6%[15.4 µM]	x
CC(=O)O[C@]1(C)CC[C@]23CC1C(C)(C)C2CC[C@@H]3C (stereo partly specified)	25.1µM*	x	x	-0.4%	-2.3%	x
